Screen size: about 39,000 compounds; about 3,300 (8.5%) were called active. The list comes from a sample in which actives are over-represented; it also holds similar structures and randomly drawn compounds.

In this assay the test system is HepG2. Put plainly: cytotoxicity call (relative viability < 0.9). The settings on record: 10 µM.
Regarding `COc1ccc(NC(=O)N(C)C[C@@H]2Oc3ccc(NC(=O)CCCCCC(=O)Nc4ccccc4N)cc3CC(=O)N([C@@H](C)CO)C[C@H]2C)cc1`, the cytotoxicity call was “inactive”. The value for `C[C@H]1CN([C@@H](C)CO)C(=O)c2cc(/C=C/c3ccccc3)cnc2O[C@@H]1CN(C)C(=O)c1cnccn1` was “inactive”; that for `C[C@@H]1CCCCO[C@H](CN(C)CC2CCCCC2)[C@H](C)CN([C@H](C)CO)C(=O)c2cc(NS(=O)(=O)c3cccs3)ccc2O1` was “inactive”; that for `O=S(=O)(c1ccc(-n2cnnn2)cc1)N1CCNCC1` was “inactive”. In the case of `C[C@@H]1CN([C@@H](C)CO)C(=O)c2cc(C#CCc3ccccc3)cnc2O[C@H]1CN(C)C(=O)C1CCOCC1`, the cytotoxicity call is “inactive”. For `O=C1O[C@H](c2ccccc2)[C@H](c2ccccc2)N2[C@H]1[C@@H](C(=O)N1CCCCCCC1)[C@]1(C(=O)Nc3ccc(C#CCCO)cc31)[C@H]2c1ccc(OCCO)cc1` the value was “inactive”.

As to `O=C(Nc1cccc([N+](=O)[O-])c1)C(=O)NC1CC1`, the cytotoxicity call is “inactive”. For `O=C(O)C12CC(C1)C2` the value was “inactive”; for `Cc1cccc(S(=O)(=O)N2C[C@H](O)COC[C@H]3O[C@@H](CC(=O)NCc4ccncn4)CC[C@@H]32)c1`, “inactive”; for `COC(=O)[C@@H](C)N(C#N)c1nc(C)cc(C)n1`, “inactive”. The value for `Cc1ccc(S(=O)(=O)Nc2ccc3c(c2)C(=O)N([C@H](C)CO)C[C@@H](C)[C@H](CN(C)Cc2ccc(Oc4ccccc4)cc2)O3)cc1` was “active”; that for `C[C@@H]1CN([C@@H](C)CO)C(=O)c2cc(NC(=O)Nc3ccccc3)ccc2O[C@@H](C)C/C=C\CO[C@H]1CN(C)S(=O)(=O)c1ccc(F)cc1` was “inactive”; that for `Cc1ccc2c(c1)c1nc3ccccc3nc1n2Cc1ccccc1` was “inactive”. With `C[C@@H]1CN([C@@H](C)CO)C(=O)c2cc(NC(=O)Nc3ccccc3)ccc2O[C@@H](C)CCCCO[C@@H]1CN(C)C(=O)NC1CCCCC1`, the cytotoxicity call is “inactive”. The value for `OCCC[C@@H](O)c1ccc(OCCO)cc1` was “inactive”.

Regarding `C[C@H]1CN([C@@H](C)CO)C(=O)Cc2cc(NC(=O)CCCCCC(=O)Nc3ccccc3N)ccc2O[C@@H]1CN(C)Cc1ccc(C(F)(F)F)cc1`, the cytotoxicity call is “inactive”. As to `C[C@@H]1CCCCO[C@@H](CN(C)C(=O)c2ccccc2)[C@H](C)CN([C@H](C)CO)C(=O)c2cc(NC(=O)Nc3ccc(F)cc3)ccc2O1`, the cytotoxicity call is “inactive”. Take `Cc1ccc(S(=O)(=O)N(C)C[C@H]2Oc3ccc(NC(=O)Nc4ccc(C(F)(F)F)cc4)cc3CC(=O)N([C@@H](C)CO)C[C@@H]2C)cc1`: the cytotoxicity call was “active”.

For the molecule `C[C@@H]1CN([C@@H](C)CO)C(=O)Cc2cc(NC(=O)Nc3ccc(C(F)(F)F)cc3)ccc2O[C@@H]1CN(C)Cc1ccncc1`, the cytotoxicity call was “active”. The value for `C[C@@H]1CCCCO[C@H](CN(C)C(=O)C2CCCCC2)[C@H](C)CN([C@@H](C)CO)C(=O)c2cc(NC(=O)NC3CCCCC3)ccc2O1` was “active”; that for `CNC[C@H]1OCCCC[C@@H](C)Oc2ccc(NC(=O)Nc3cccc4ccccc34)cc2C(=O)N([C@H](C)CO)C[C@H]1C` was “inactive”; that for `CC(O)C(=O)[O-].[NH4+]` (centres undefined) was “inactive”. The value for `C[C@@H]1CN([C@@H](C)CO)C(=O)Cc2cc(NC(=O)Nc3ccccc3)ccc2O[C@@H]1CN(C)Cc1ccc(Cl)c(Cl)c1` was “active”. For the molecule `C[C@H]1CCCCO[C@H](CN(C)Cc2ccc(C(F)(F)F)cc2)[C@@H](C)CN([C@@H](C)CO)C(=O)c2cc(NC(=O)c3ccncc3)ccc2O1`, the cytotoxicity call was “inactive”. On to `Cc1noc(C)c1S(=O)(=O)N(C)C[C@@H]1OCCCC[C@@H](C)Oc2ccc(NC(=O)Nc3ccccc3)cc2C(=O)N([C@H](C)CO)C[C@H]1C`, for which the cytotoxicity call is “inactive”. The value for `COCC(=O)N1C[C@@H](C)[C@H](OC)CN(C)C(=O)c2ccc(NC(=O)Nc3ccccc3)cc2OC[C@H]1C` was “inactive”. Take `Cc1noc(C)c1S(=O)(=O)Nc1ccc2c(c1)C(=O)N([C@H](C)CO)C[C@H](C)[C@H](CN(C)C(=O)Nc1ccccc1)OCCCC[C@H](C)O2`: the cytotoxicity call was “inactive”. On to `COc1ccccc1OCC(O)CO` (centres undefined), for which the cytotoxicity call was “inactive”. For `O=C(C[C@@H]1CC=CCC[C@H](Cc2ccc(F)cc2)C(=O)OC[C@@H](Cc2c[nH]c3ccccc23)NC1=O)N[C@@H](CO)Cc1ccccc1` the value was “inactive”; for `C[C@H]1CN([C@@H](C)CO)C(=O)Cc2cc(NC(=O)Cn3cnnn3)ccc2O[C@@H]1CN(C)S(=O)(=O)c1ccc(F)cc1`, “inactive”.

For the molecule `C[C@H]1CCCCO[C@H](CN(C)Cc2ccc(C(F)(F)F)cc2)[C@@H](C)CN([C@@H](C)CO)C(=O)c2cc(NC(=O)NC3CCCCC3)ccc2O1`, the cytotoxicity call is “active”.

Consider `CC(C)C[C@H](N)C(=O)O`, for which the cytotoxicity call is “inactive”. For `COc1ccc(S(=O)(=O)Nc2ccc3c(c2)C(=O)N([C@H](C)CO)C[C@@H](C)[C@@H](CN(C)Cc2ccc(C(F)(F)F)cc2)OCCCC[C@H](C)O3)cc1` the value was “inactive”. For the molecule `COC(=O)C(Cc1ccccc1)NC(=O)C(N)CC(=O)O` (centres undefined), the cytotoxicity call is “inactive”.

`C[C@H](CO)N1C[C@H](C)[C@H](CN(C)S(=O)(=O)c2ccccc2)Oc2ccc(NS(=O)(=O)c3ccc(F)cc3)cc2C1=O`: the cytotoxicity call is “inactive”. The value for `OC[C@H]1CN(Cc2ccccc2)CCO1` was “inactive”; that for `C[C@@H]1CN([C@@H](C)CO)C(=O)c2cccc(NC(=O)Nc3cccc4ccccc34)c2O[C@@H]1CN(C)S(=O)(=O)c1ccc(Cl)cc1` was “inactive”. For `C[C@H]1CN([C@@H](C)CO)C(=O)Cc2cc(NS(C)(=O)=O)ccc2O[C@@H]1CN(C)C(=O)Nc1ccccc1` the value was “inactive”. For `Cc1noc(C)c1NC(=O)Nc1ccc2c(c1)C(=O)N([C@H](C)CO)C[C@H](C)[C@@H](CN(C)S(=O)(=O)c1ccccc1)OCCCC[C@@H](C)O2` the value was “inactive”. For the molecule `C[C@@H]1CN([C@@H](C)CO)S(=O)(=O)c2ccc(-c3cncnc3)cc2O[C@@H]1CN(C)C(=O)Cc1ccncc1`, the cytotoxicity call is “inactive”. As for `Cc1ccccc1-c1ccc2c(c1)O[C@@H](CN(C)C(=O)Nc1ccc(C(F)(F)F)cc1)[C@H](C)CN([C@H](C)CO)S2(=O)=O`, the cytotoxicity call was “inactive”.

For the origin of these results see the antibiotic and cytotoxicity screens of Wong et al. (2023).
